Where a chain is given by its changes, count along the chain named.
Tests used:
Test in all cases: PBM; 200 nM protein, PBS
Conditions in all cases: dsDNA, one strand shown
HESX1 [1] = target: HESX1 (Homo sapiens, UniProt Q9UBX0 95-180, R165K)
HESX1 [2] = target: HESX1 (Homo sapiens, UniProt Q9UBX0 95-180)
HESX1 [3] = target: HESX1 (Homo sapiens, UniProt Q9UBX0 95-180, P111T)
HESX1 [4] = target: HESX1 (Homo sapiens, UniProt Q9UBX0 95-180, F115L)
HOXB4 [5] = target: HOXB4 (Homo sapiens, UniProt P17483 148-234)
HOXB4 (Homo sapiens, UniProt P17483 148-234), sequence (P17483 148-234): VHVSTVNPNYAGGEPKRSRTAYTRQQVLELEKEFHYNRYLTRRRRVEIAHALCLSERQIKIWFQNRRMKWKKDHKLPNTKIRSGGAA

CRX [6] = target: CRX (Homo sapiens, UniProt O43186 26-111)
CRX (Homo sapiens, UniProt O43186 26-111), sequence (O43186 26-111): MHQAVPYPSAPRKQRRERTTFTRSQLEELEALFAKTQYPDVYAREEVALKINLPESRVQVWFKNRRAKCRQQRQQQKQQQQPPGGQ

HOXC9 [7] = target: HOXC9 (Homo sapiens, UniProt P31274 178-260, K195R)
HOXC9 (Homo sapiens, UniProt P31274 178-260, K195R), sequence (P31274 178-260 K195R): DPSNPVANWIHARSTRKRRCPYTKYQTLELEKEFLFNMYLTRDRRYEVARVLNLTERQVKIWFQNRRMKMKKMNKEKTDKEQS

PAX4 [8] = target: T1, PAX4 (Homo sapiens, UniProt O43316 9-242, R200K)
T1 sequence: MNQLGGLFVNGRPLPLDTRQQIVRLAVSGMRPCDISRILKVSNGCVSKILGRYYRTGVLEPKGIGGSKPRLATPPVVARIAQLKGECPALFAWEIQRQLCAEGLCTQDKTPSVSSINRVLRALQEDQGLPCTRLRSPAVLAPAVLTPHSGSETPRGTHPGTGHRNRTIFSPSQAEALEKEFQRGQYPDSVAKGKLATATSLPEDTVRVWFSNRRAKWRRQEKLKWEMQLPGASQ

PAX4 [9] = target: T2, PAX4 (Homo sapiens, UniProt O43316 9-242)
T2 sequence: T1 sequence with K192R

HOXB4 [10] = target: HOXB4 (Homo sapiens, UniProt P17483 148-234, V174I)
HOXB4 (Homo sapiens, UniProt P17483 148-234, V174I), sequence (P17483 148-234 V174I): as the sequence (P17483 148-234) above, with V27I counted along it

CRX [11] = target: CRX (Homo sapiens, UniProt O43186 26-111, E42D)
CRX (Homo sapiens, UniProt O43186 26-111, E42D), sequence (O43186 26-111 E42D): as the sequence (O43186 26-111) above, with E17D counted along it

HOXC9 [12] = target: HOXC9 (Homo sapiens, UniProt P31274 178-260)
HOXC9 (Homo sapiens, UniProt P31274 178-260), sequence (P31274 178-260): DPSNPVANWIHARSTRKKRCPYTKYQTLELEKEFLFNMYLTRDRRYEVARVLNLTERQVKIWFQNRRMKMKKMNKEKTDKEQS

ALX3 [13] = target: ALX3 (Homo sapiens, UniProt O95076 139-225, N203Q)
ALX3 (Homo sapiens, UniProt O95076 139-225, N203Q), sequence (O95076 139-225 N203Q): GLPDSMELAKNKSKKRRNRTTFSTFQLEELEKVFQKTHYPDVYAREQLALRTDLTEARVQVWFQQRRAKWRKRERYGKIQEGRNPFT

PAX4 [14] = target: T3, PAX4 (Homo sapiens, UniProt O43316 9-242, R200Q)
T3 sequence: T1 sequence with K192Q

HOXC9 [15] = target: HOXC9 (Homo sapiens, UniProt P31274 178-260, R193K)
HOXC9 (Homo sapiens, UniProt P31274 178-260, R193K), sequence (P31274 178-260 R193K): as the sequence (P31274 178-260) above, with R16K counted along it

PAX4 [16] = target: T4, PAX4 (Homo sapiens, UniProt O43316 9-242, F177V)
T4 sequence: T1 sequence with F169V, K192R

ALX3 [17] = target: ALX3 (Homo sapiens, UniProt O95076 139-225)
ALX3 (Homo sapiens, UniProt O95076 139-225), sequence (O95076 139-225): as the sequence (O95076 139-225 N203Q) above, with Q65N counted along it

PAX4 [18] = target: T5, PAX4 (Homo sapiens, UniProt O43316 9-242, F177Y)
T5 sequence: T1 sequence with F169Y, K192R

VAX1 [19] = target: VAX1 (Homo sapiens, UniProt Q5SQQ9 86-172)
VAX1 (Homo sapiens, UniProt Q5SQQ9 86-172), sequence (Q5SQQ9 86-172): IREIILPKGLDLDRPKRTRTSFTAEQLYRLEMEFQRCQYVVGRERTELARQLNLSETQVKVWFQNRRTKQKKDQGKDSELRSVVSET

ALX3 [20] = target: ALX3 (Homo sapiens, UniProt O95076 139-225, L168Q)
ALX3 (Homo sapiens, UniProt O95076 139-225, L168Q), sequence (O95076 139-225 L168Q): as the sequence (O95076 139-225 N203Q) above, with L30Q, Q65N counted along it

HOXC9 [21] = target: HOXC9 (Homo sapiens, UniProt P31274 178-260, R222W)
HOXC9 (Homo sapiens, UniProt P31274 178-260, R222W), sequence (P31274 178-260 R222W): as the sequence (P31274 178-260) above, with R45W counted along it

ALX3 [22] = target: ALX3 (Homo sapiens, UniProt O95076 139-225, L168V)
ALX3 (Homo sapiens, UniProt O95076 139-225, L168V), sequence (O95076 139-225 L168V): as the sequence (O95076 139-225 N203Q) above, with L30V, Q65N counted along it

VAX1 [23] = target: VAX1 (Homo sapiens, UniProt Q5SQQ9 86-172, T142I)
VAX1 (Homo sapiens, UniProt Q5SQQ9 86-172, T142I), sequence (Q5SQQ9 86-172 T142I): as the sequence (Q5SQQ9 86-172) above, with T57I counted along it

PAX4 [24] = target: T6, PAX4 (Homo sapiens, UniProt O43316 9-242, R227W)
T6 sequence: T1 sequence with K192R, R219W

CRX [25] = target: CRX (Homo sapiens, UniProt O43186 26-111, R41L)
CRX (Homo sapiens, UniProt O43186 26-111, R41L), sequence (O43186 26-111 R41L): as the sequence (O43186 26-111) above, with R16L counted along it

ALX3 [26] = target: ALX3 (Homo sapiens, UniProt O95076 139-225, N203S)
ALX3 (Homo sapiens, UniProt O95076 139-225, N203S), sequence (O95076 139-225 N203S): as the sequence (O95076 139-225 N203Q) above, with Q65S counted along it

VAX1 [27] = target: VAX1 (Homo sapiens, UniProt Q5SQQ9 86-172, K157R)
VAX1 (Homo sapiens, UniProt Q5SQQ9 86-172, K157R), sequence (Q5SQQ9 86-172 K157R): as the sequence (Q5SQQ9 86-172) above, with K72R counted along it

SHOX [28] = target: SHOX (Homo sapiens, UniProt O15266 103-189)
SHOX (Homo sapiens, UniProt O15266 103-189), sequence (O15266 103-189): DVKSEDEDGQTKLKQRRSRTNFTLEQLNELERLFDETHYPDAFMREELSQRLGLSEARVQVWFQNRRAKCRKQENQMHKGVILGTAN

HOXB9 [29] = target: HOXB9 (Homo sapiens, UniProt P17482 171-250, T197M)
HOXB9 (Homo sapiens, UniProt P17482 171-250, T197M), sequence (P17482 171-250 T197M): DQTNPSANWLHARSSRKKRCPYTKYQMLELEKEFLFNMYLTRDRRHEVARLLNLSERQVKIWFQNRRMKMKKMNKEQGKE

HOXB9 [30] = target: HOXB9 (Homo sapiens, UniProt P17482 171-250)
HOXB9 (Homo sapiens, UniProt P17482 171-250), sequence (P17482 171-250): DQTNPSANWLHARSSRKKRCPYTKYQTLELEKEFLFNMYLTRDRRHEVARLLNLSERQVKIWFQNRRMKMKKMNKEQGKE

ALX1 [31] = target: ALX1 (Homo sapiens, UniProt Q15699 118-204, L144V)
ALX1 (Homo sapiens, UniProt Q15699 118-204, L144V), sequence (Q15699 118-204 L144V): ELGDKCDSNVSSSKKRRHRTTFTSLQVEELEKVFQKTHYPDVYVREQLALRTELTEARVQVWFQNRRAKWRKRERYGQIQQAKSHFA

SHOX [32] = target: SHOX (Homo sapiens, UniProt O15266 103-189, R173C)
SHOX (Homo sapiens, UniProt O15266 103-189, R173C), sequence (O15266 103-189 R173C): as the sequence (O15266 103-189) above, with R71C counted along it

ALX1 [33] = target: ALX1 (Homo sapiens, UniProt Q15699 118-204, L144R)
ALX1 (Homo sapiens, UniProt Q15699 118-204, L144R), sequence (Q15699 118-204 L144R): as the sequence (Q15699 118-204 L144V) above, with V27R counted along it

HOXB9 [34] = target: HOXB9 (Homo sapiens, UniProt P17482 171-250, R186Q)
HOXB9 (Homo sapiens, UniProt P17482 171-250, R186Q), sequence (P17482 171-250 R186Q): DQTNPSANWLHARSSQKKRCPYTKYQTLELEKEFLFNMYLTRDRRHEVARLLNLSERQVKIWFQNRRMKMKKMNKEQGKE

ALX1 [35] = target: ALX1 (Homo sapiens, UniProt Q15699 118-204)
ALX1 (Homo sapiens, UniProt Q15699 118-204), sequence (Q15699 118-204): as the sequence (Q15699 118-204 L144V) above, with V27L counted along it

ALX4 [36] = target: ALX4 (Homo sapiens, UniProt Q9H161 200-286)
ALX4 (Homo sapiens, UniProt Q9H161 200-286), sequence (Q9H161 200-286): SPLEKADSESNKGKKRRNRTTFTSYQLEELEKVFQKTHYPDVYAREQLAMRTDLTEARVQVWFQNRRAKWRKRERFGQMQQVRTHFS

ALX4 [37] = target: ALX4 (Homo sapiens, UniProt Q9H161 200-286, Q225E)
ALX4 (Homo sapiens, UniProt Q9H161 200-286, Q225E), sequence (Q9H161 200-286 Q225E): as the sequence (Q9H161 200-286) above, with Q26E counted along it

NKX2-6 [38] = target: T7, NKX2-6 (Homo sapiens, UniProt A6NCS4 118-204)
T7 sequence: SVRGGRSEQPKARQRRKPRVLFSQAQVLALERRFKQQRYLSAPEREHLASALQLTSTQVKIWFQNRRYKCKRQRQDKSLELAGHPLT

NKX2-6 [39] = target: T8, NKX2-6 (Homo sapiens, UniProt A6NCS4 118-204, F151L)
T8 sequence: T7 sequence with F34L

HESX1 (Homo sapiens, UniProt Q9UBX0 95-180, R165K), sequence (Q9UBX0 95-180 R165K): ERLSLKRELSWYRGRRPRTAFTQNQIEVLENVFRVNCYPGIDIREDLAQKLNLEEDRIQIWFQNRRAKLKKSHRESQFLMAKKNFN
HESX1 (Homo sapiens, UniProt Q9UBX0 95-180), sequence (Q9UBX0 95-180): as the sequence (Q9UBX0 95-180 R165K) above, with K71R counted along it
HESX1 (Homo sapiens, UniProt Q9UBX0 95-180, P111T), sequence (Q9UBX0 95-180 P111T): as the sequence (Q9UBX0 95-180 R165K) above, with P17T, K71R counted along it
HESX1 (Homo sapiens, UniProt Q9UBX0 95-180, F115L), sequence (Q9UBX0 95-180 F115L): as the sequence (Q9UBX0 95-180 R165K) above, with F21L, K71R counted along it

Question: TGTGATAA was tested. Which binding signal (HESX1 [1]) did it give?
Answer: The binding signal was 7.98 upbm affinity estimate (log intensity, higher = more binding, comparable within an allelic series).

Question: And the binding signal (HESX1 [2])?
Answer: The binding signal was 8.21 upbm affinity estimate (log intensity, higher = more binding, comparable within an allelic series).

Question: And the binding signal (HESX1 [3])?
Answer: Its binding signal is 7.65 upbm affinity estimate (log intensity, higher = more binding, comparable within an allelic series).

Question: Which results are given for CATTAGAG?
Answer: binding signal (HESX1 [1]): 8.32 upbm affinity estimate (log intensity, higher = more binding, comparable within an allelic series); binding signal (HESX1 [2]): 8.46 upbm affinity estimate (log intensity, higher = more binding, comparable within an allelic series); binding signal (HESX1 [4]): 6.84 upbm affinity estimate (log intensity, higher = more binding, comparable within an allelic series)

Question: With CGAGGGTC as the sequence, how does the binding signal (HOXB4 [5]) read?
Answer: Its binding signal is 7.67 upbm affinity estimate (log intensity, higher = more binding, comparable within an allelic series).

Question: What about the binding signal (CRX [6]) of the same sequence?
Answer: Its binding signal is 8.26 upbm affinity estimate (log intensity, higher = more binding, comparable within an allelic series).

Question: And the binding signal (HOXC9 [7])?
Answer: The binding signal was 9.55 upbm affinity estimate (log intensity, higher = more binding, comparable within an allelic series).

Question: And the binding signal (PAX4 [8])?
Answer: Its binding signal is 8.99 upbm affinity estimate (log intensity, higher = more binding, comparable within an allelic series).

Question: What about the binding signal (PAX4 [9]) of the same sequence?
Answer: Its binding signal is 9.09 upbm affinity estimate (log intensity, higher = more binding, comparable within an allelic series).

Question: And the binding signal (HOXB4 [10])?
Answer: Its binding signal is 7.5 upbm affinity estimate (log intensity, higher = more binding, comparable within an allelic series).

Question: And the binding signal (CRX [11])?
Answer: The binding signal was 8.34 upbm affinity estimate (log intensity, higher = more binding, comparable within an allelic series).

Question: And the binding signal (HOXC9 [12])?
Answer: Its binding signal is 9.61 upbm affinity estimate (log intensity, higher = more binding, comparable within an allelic series).

Question: And the binding signal (ALX3 [13])?
Answer: Its binding signal is 7.7 upbm affinity estimate (log intensity, higher = more binding, comparable within an allelic series).

Question: What about the binding signal (PAX4 [14]) of the same sequence?
Answer: The binding signal was 9.19 upbm affinity estimate (log intensity, higher = more binding, comparable within an allelic series).

Question: And the binding signal (HOXC9 [15])?
Answer: The binding signal was 9.61 upbm affinity estimate (log intensity, higher = more binding, comparable within an allelic series).

Question: What about the binding signal (PAX4 [16]) of the same sequence?
Answer: The binding signal was 9.25 upbm affinity estimate (log intensity, higher = more binding, comparable within an allelic series).

Question: And the binding signal (ALX3 [17])?
Answer: Its binding signal is 7.59 upbm affinity estimate (log intensity, higher = more binding, comparable within an allelic series).

Question: What about the binding signal (PAX4 [18]) of the same sequence?
Answer: The binding signal was 9.23 upbm affinity estimate (log intensity, higher = more binding, comparable within an allelic series).

Question: And the binding signal (VAX1 [19])?
Answer: Its binding signal is 6.87 upbm affinity estimate (log intensity, higher = more binding, comparable within an allelic series).

Question: What about the binding signal (ALX3 [20]) of the same sequence?
Answer: The binding signal was 7.67 upbm affinity estimate (log intensity, higher = more binding, comparable within an allelic series).

Question: And the binding signal (HOXC9 [21])?
Answer: Its binding signal is 9.69 upbm affinity estimate (log intensity, higher = more binding, comparable within an allelic series).

Question: What about the binding signal (ALX3 [22]) of the same sequence?
Answer: Its binding signal is 7.68 upbm affinity estimate (log intensity, higher = more binding, comparable within an allelic series).

Question: What about the binding signal (VAX1 [23]) of the same sequence?
Answer: Its binding signal is 7 upbm affinity estimate (log intensity, higher = more binding, comparable within an allelic series).

Question: And the binding signal (PAX4 [24])?
Answer: Its binding signal is 9.33 upbm affinity estimate (log intensity, higher = more binding, comparable within an allelic series).

Question: And the binding signal (CRX [25])?
Answer: The binding signal was 8.26 upbm affinity estimate (log intensity, higher = more binding, comparable within an allelic series).

Question: What about the binding signal (ALX3 [26]) of the same sequence?
Answer: The binding signal was 7.71 upbm affinity estimate (log intensity, higher = more binding, comparable within an allelic series).

Question: And the binding signal (VAX1 [27])?
Answer: Its binding signal is 7.08 upbm affinity estimate (log intensity, higher = more binding, comparable within an allelic series).

Question: For CTCAATTC, which binding signal (HESX1 [1]) is on record?
Answer: The binding signal was 7.54 upbm affinity estimate (log intensity, higher = more binding, comparable within an allelic series).

Question: And the binding signal (HESX1 [2])?
Answer: The binding signal was 7.59 upbm affinity estimate (log intensity, higher = more binding, comparable within an allelic series).

Question: And the binding signal (HESX1 [3])?
Answer: The binding signal was 7.26 upbm affinity estimate (log intensity, higher = more binding, comparable within an allelic series).

Question: CGGGAGAG was tested. Which binding signal (HOXB4 [5]) did it give?
Answer: Its binding signal is 7.57 upbm affinity estimate (log intensity, higher = more binding, comparable within an allelic series).

Question: And the binding signal (SHOX [28])?
Answer: The binding signal was 6.89 upbm affinity estimate (log intensity, higher = more binding, comparable within an allelic series).

Question: What about the binding signal (HOXB9 [29]) of the same sequence?
Answer: Its binding signal is 8.56 upbm affinity estimate (log intensity, higher = more binding, comparable within an allelic series).

Question: And the binding signal (HOXB9 [30])?
Answer: Its binding signal is 8.56 upbm affinity estimate (log intensity, higher = more binding, comparable within an allelic series).

Question: What about the binding signal (HOXB4 [10]) of the same sequence?
Answer: The binding signal was 7.66 upbm affinity estimate (log intensity, higher = more binding, comparable within an allelic series).

Question: And the binding signal (ALX1 [31])?
Answer: Its binding signal is 6.33 upbm affinity estimate (log intensity, higher = more binding, comparable within an allelic series).

Question: And the binding signal (SHOX [32])?
Answer: The binding signal was 7.16 upbm affinity estimate (log intensity, higher = more binding, comparable within an allelic series).

Question: And the binding signal (ALX1 [33])?
Answer: Its binding signal is 6.21 upbm affinity estimate (log intensity, higher = more binding, comparable within an allelic series).

Question: And the binding signal (HOXB9 [34])?
Answer: Its binding signal is 8.56 upbm affinity estimate (log intensity, higher = more binding, comparable within an allelic series).

Question: And the binding signal (ALX1 [35])?
Answer: Its binding signal is 6.23 upbm affinity estimate (log intensity, higher = more binding, comparable within an allelic series).

Question: AGCCTGGG was tested. Which binding signal (HOXB4 [5]) did it give?
Answer: Its binding signal is 7.59 upbm affinity estimate (log intensity, higher = more binding, comparable within an allelic series).

Question: And the binding signal (SHOX [28])?
Answer: Its binding signal is 7.06 upbm affinity estimate (log intensity, higher = more binding, comparable within an allelic series).

Question: What about the binding signal (ALX4 [36]) of the same sequence?
Answer: Its binding signal is 7.98 upbm affinity estimate (log intensity, higher = more binding, comparable within an allelic series).

Question: And the binding signal (ALX4 [37])?
Answer: The binding signal was 8.23 upbm affinity estimate (log intensity, higher = more binding, comparable within an allelic series).

Question: What about the binding signal (HOXB4 [10]) of the same sequence?
Answer: Its binding signal is 7.58 upbm affinity estimate (log intensity, higher = more binding, comparable within an allelic series).

Question: What about the binding signal (NKX2-6 [38]) of the same sequence?
Answer: Its binding signal is 8.48 upbm affinity estimate (log intensity, higher = more binding, comparable within an allelic series).

Question: What about the binding signal (SHOX [32]) of the same sequence?
Answer: Its binding signal is 7.22 upbm affinity estimate (log intensity, higher = more binding, comparable within an allelic series).

Question: And the binding signal (NKX2-6 [39])?
Answer: The binding signal was 9.24 upbm affinity estimate (log intensity, higher = more binding, comparable within an allelic series).
